# Values without a mark were called inactive.
# Key:
# Assay in all cases: log2 ratio of Biotin-Ahx-Ub-VS probe labelling (fragment/DMSO); higher = less target engagement (more negative = stronger competition), active = hit call of the paper (q ≤ 0.05, log2 ratio ≤ -1)
# Conditions in all cases: compound concentration: 200 uM; treatment time: 3 h
# OTUD6B = target: T1, OTUD6B (UniProt Q8N6M0)
# T1 sequence (whole entry): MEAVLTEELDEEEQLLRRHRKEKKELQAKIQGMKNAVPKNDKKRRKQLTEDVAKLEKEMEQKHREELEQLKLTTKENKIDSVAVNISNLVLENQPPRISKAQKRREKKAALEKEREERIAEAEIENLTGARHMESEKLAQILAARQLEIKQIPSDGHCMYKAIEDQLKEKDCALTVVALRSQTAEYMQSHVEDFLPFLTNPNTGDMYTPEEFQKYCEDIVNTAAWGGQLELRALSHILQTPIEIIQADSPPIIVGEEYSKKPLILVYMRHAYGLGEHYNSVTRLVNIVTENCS
# Procedure, shortened: (§1)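 Fragment (200 µM) or vehicle was incubated for 3 h with triplicate HEK293T lysate samples of 495 µg, which were then treated with Biotin-Ahx-Ub-VS at 0.5 µM final for 1 h. Labelled DUBs were enriched on NeutrAvidin, digested with LysC and trypsin, and analysed by diaPASEF LC-MS/MS. Values are average log2 fragment/vehicle ratios from an unpaired t-test on global-median-normalised Spectronaut label-free quantities, using proteins with ≥2 unique peptides.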
# OTUD7B = target: T2, OTUD7B (UniProt Q6GQQ9)
# T2 sequence (whole entry): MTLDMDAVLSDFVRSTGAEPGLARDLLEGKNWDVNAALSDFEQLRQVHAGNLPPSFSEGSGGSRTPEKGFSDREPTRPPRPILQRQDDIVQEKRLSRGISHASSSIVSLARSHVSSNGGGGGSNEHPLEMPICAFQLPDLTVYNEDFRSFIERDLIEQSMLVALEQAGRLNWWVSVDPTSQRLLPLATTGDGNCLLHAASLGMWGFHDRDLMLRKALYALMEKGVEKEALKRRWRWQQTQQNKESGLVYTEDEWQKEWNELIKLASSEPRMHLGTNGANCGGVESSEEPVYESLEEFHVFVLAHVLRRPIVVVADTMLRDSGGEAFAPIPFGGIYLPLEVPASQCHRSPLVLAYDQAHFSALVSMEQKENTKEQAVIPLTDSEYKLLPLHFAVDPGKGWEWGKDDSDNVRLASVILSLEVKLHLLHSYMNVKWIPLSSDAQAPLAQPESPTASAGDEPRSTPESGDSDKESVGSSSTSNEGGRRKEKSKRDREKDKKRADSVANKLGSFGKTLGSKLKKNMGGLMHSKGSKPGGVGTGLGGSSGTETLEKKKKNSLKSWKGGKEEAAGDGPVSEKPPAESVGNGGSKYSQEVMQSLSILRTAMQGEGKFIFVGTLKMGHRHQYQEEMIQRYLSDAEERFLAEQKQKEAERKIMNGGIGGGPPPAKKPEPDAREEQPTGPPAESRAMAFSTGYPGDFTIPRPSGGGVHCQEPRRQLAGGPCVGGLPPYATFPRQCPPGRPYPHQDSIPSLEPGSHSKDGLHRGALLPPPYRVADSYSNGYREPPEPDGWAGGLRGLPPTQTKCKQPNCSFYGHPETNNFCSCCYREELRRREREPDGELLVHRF
# Procedure, shortened: as §1
# PRPF8 = PRPF8 (UniProt Q6P2Q9)
# Procedure, shortened: as §1
# PSMD7 = target: T3, PSMD7 (UniProt P51665)
# T3 sequence (whole entry): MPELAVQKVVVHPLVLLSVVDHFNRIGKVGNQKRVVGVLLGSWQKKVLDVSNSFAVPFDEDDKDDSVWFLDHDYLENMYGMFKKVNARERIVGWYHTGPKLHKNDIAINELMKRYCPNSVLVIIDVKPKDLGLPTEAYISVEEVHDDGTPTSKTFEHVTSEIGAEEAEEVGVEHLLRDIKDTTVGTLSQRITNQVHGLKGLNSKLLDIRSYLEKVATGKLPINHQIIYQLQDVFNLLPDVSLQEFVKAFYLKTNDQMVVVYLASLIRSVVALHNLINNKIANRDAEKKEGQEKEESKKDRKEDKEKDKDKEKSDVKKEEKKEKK
# Procedure, shortened: as §1
# UCHL1 = UCHL1 (UniProt P09936)
# Procedure, shortened: as §1
# UCHL3 = target: T4, UCHL3 (UniProt P15374)
# T4 sequence (whole entry): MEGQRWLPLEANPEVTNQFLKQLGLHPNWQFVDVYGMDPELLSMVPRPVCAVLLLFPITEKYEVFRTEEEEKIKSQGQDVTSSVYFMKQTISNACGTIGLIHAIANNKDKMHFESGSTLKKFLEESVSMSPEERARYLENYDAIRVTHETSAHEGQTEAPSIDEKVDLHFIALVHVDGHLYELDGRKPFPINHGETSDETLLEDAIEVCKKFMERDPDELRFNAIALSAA
# Procedure, shortened: as §1
# UCHL5 = target: T5, UCHL5 (UniProt Q9Y5K5)
# T5 sequence (whole entry): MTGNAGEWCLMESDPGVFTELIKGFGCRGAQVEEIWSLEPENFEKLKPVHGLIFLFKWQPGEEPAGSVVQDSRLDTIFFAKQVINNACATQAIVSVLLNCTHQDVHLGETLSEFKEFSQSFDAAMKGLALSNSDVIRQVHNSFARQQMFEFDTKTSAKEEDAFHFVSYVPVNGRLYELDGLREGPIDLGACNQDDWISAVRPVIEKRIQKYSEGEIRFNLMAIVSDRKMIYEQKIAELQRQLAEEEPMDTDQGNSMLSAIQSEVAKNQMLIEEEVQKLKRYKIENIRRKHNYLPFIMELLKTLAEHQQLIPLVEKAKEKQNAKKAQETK
# Procedure, shortened: as §1
# USP10 = USP10 (UniProt Q14694)
# Procedure, shortened: as §1
# USP15 = target: T6, USP15 (UniProt Q9Y4E8)
# T6 sequence (whole entry): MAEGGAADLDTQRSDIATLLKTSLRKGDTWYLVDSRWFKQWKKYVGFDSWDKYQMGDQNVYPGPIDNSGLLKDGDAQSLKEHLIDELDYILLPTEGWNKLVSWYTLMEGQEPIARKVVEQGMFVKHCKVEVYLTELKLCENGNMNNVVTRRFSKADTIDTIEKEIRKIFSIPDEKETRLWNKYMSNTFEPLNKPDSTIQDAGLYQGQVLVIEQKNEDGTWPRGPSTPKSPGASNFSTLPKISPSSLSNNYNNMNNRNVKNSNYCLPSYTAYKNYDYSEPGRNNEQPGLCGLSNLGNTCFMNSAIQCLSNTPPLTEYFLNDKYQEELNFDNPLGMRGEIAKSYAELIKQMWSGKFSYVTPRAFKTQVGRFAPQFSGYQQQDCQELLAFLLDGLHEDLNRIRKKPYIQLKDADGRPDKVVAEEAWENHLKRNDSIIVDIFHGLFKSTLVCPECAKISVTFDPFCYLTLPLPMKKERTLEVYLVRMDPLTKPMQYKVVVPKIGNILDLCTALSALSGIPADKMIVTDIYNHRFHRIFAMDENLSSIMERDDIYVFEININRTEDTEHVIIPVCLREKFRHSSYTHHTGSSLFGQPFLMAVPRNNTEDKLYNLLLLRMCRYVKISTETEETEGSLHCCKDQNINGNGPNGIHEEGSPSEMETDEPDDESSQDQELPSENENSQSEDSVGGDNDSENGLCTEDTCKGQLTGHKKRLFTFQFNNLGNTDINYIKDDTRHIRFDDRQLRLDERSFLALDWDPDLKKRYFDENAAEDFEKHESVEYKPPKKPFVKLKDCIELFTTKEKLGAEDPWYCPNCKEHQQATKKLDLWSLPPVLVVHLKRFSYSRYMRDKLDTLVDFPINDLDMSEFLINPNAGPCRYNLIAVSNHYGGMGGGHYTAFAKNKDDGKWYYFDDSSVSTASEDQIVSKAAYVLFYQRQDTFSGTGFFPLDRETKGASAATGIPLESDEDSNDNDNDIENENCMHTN
# Procedure, shortened: as §1
# USP16 = USP16 (UniProt Q9Y5T5)
# Procedure, shortened: as §1
# USP10, sequence (Q14694 whole entry): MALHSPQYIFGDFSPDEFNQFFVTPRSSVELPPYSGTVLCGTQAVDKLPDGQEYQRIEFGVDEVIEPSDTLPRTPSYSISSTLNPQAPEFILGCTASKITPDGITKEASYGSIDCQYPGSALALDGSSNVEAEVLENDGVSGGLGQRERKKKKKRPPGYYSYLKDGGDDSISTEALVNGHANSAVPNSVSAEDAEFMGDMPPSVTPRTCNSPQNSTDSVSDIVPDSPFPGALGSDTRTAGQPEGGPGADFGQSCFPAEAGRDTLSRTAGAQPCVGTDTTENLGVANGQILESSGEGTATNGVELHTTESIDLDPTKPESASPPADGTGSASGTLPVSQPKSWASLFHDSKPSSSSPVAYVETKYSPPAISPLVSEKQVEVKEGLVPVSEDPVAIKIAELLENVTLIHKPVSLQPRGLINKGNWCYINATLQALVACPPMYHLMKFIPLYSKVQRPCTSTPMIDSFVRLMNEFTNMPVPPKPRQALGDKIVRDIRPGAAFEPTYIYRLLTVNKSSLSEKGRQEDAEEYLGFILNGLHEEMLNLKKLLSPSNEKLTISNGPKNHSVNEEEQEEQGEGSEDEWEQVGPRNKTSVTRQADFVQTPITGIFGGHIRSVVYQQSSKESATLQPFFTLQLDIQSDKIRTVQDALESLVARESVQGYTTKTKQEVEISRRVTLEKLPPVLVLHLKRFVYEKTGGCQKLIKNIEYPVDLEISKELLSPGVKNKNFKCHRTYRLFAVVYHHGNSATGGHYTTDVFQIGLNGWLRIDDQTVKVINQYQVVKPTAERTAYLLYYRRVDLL
# UCHL1, sequence (P09936 whole entry, looked up): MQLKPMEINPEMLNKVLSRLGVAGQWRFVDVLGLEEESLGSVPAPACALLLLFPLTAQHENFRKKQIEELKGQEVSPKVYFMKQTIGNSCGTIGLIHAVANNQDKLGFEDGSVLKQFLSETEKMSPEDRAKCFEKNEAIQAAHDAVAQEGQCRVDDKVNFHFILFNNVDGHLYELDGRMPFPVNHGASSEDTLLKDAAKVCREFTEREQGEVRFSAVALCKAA
# USP16, sequence (Q9Y5T5 whole entry, looked up): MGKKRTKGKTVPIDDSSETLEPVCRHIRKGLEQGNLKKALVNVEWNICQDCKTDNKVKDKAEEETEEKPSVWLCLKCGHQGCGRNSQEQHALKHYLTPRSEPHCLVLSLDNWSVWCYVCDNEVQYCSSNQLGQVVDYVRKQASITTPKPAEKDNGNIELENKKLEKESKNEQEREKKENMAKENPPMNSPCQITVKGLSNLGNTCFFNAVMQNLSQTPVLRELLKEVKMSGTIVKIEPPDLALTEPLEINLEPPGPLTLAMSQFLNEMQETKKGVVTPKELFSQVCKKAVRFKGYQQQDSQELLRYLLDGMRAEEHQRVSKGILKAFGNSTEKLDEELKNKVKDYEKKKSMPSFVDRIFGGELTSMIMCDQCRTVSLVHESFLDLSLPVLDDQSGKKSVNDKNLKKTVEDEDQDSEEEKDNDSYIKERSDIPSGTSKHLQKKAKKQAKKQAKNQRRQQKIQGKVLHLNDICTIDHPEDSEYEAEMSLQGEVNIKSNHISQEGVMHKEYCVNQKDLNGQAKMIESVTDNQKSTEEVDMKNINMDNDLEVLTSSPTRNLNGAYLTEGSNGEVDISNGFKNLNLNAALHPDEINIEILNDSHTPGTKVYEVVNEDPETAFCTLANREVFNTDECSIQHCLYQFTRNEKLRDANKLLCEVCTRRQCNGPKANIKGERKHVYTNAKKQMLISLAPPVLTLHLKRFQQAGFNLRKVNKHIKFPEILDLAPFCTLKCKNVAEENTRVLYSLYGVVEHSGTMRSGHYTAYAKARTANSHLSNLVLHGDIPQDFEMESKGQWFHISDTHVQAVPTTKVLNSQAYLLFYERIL
smiles,measurement,setting,value
Cc1cccn2cc(CCNC(=O)CCl)nc12.Cl,log2 ratio of Biotin-Ahx-Ub-VS probe labelling,OTUD6B,-0.414
same,log2 ratio of Biotin-Ahx-Ub-VS probe labelling,OTUD7B,-0.338
same,log2 ratio of Biotin-Ahx-Ub-VS probe labelling,PRPF8,0.19
same,log2 ratio of Biotin-Ahx-Ub-VS probe labelling,PSMD7,-0.207
same,log2 ratio of Biotin-Ahx-Ub-VS probe labelling,UCHL1,-1.98 (active)
same,log2 ratio of Biotin-Ahx-Ub-VS probe labelling,UCHL3,0.136
same,log2 ratio of Biotin-Ahx-Ub-VS probe labelling,UCHL5,-0.00232
same,log2 ratio of Biotin-Ahx-Ub-VS probe labelling,USP10,-0.0824
same,log2 ratio of Biotin-Ahx-Ub-VS probe labelling,USP15,-0.191
same,log2 ratio of Biotin-Ahx-Ub-VS probe labelling,USP16,-0.607

# Reference: the supplement of paper PMC11732987, “Enantioselective OTUD7B fragment discovery through chemoproteomics screening and high-throughput optimisation” (Communications Chemistry, 2025)
